{"source": "the OligoGym collection", "data": [{"biological_target": "ZNF20", "assay": "pooled miR-30 sensor sort-seq; sequence = guide strand", "conditions": "shRNA", "values": [{"sequence": "TGAAGTTGTGAAGCACATCTAA", "sensor-assay potency score (higher = more potent)": -0.501}, {"sequence": "TTGTATTACGAAACCATCCAAG", "sensor-assay potency score (higher = more potent)": -0.687}, {"sequence": "TTCAATGTTCTGAACTTTCCAT", "sensor-assay potency score (higher = more potent)": -0.266}, {"sequence": "TACCACAGTGCTTACATTCATA", "sensor-assay potency score (higher = more potent)": -0.662}, {"sequence": "TTTCTCTCCACTGTGCGTCCTT", "sensor-assay potency score (higher = more potent)": -0.157}, {"sequence": "TAGTGCAAGCTTTATCATGTGA", "sensor-assay potency score (higher = more potent)": -0.356}, {"sequence": "TTTCTCTTTAGTGCAAGCTTTA", "sensor-assay potency score (higher = more potent)": -0.882}, {"sequence": "TAAGACTTAGATTTCTCCTGGG", "sensor-assay potency score (higher = more potent)": 0.935}, {"sequence": "TATTAAGAGATGAATGACCCGT", "sensor-assay potency score (higher = more potent)": -0.0204}, {"sequence": "TTTCTGTACATTCTTTACCATC", "sensor-assay potency score (higher = more potent)": -1.72}, {"sequence": "TTCTATATGGATTCTCTCCATA", "sensor-assay potency score (higher = more potent)": -1.01}, {"sequence": "TTTCACATGGTGTTATTCCAGG", "sensor-assay potency score (higher = more potent)": -0.755}]}, {"biological_target": "ZNF213", "assay": "pooled miR-30 sensor sort-seq; sequence = guide strand", "conditions": "shRNA", "values": [{"sequence": "ATCCCTGCCATCCTCATGCTGG", "sensor-assay potency score (higher = more potent)": -1.09}, {"sequence": "TTGAGCCCAAAACCCAGGGTGG", "sensor-assay potency score (higher = more potent)": -1.3}, {"sequence": "TTCTGTAGGTCCTCCACCAAGG", "sensor-assay potency score (higher = more potent)": -1.39}, {"sequence": "TGTAGGTCCTCCACCAAGGCGA", "sensor-assay potency score (higher = more potent)": -0.787}, {"sequence": "TTCGGAATCCCTGCCATCCTCA", "sensor-assay potency score (higher = more potent)": -0.738}, {"sequence": "TTTCACTGGCTGCTTCTGTAGG", "sensor-assay potency score (higher = more potent)": -0.917}, {"sequence": "TCACTTTGGCCTTTGAGCCCAA", "sensor-assay potency score (higher = more potent)": -0.58}, {"sequence": "TTTGAGCCCAAAACCCAGGGTG", "sensor-assay potency score (higher = more potent)": -0.556}, {"sequence": "TGTCTGGCCTGGCACCACCGGC", "sensor-assay potency score (higher = more potent)": -1.68}, {"sequence": "TCACTGGCTGCTTCTGTAGGTC", "sensor-assay potency score (higher = more potent)": -0.833}, {"sequence": "TAATACTCTTCTGTTGCCCTTT", "sensor-assay potency score (higher = more potent)": 0.353}, {"sequence": "TCGGGTTCCGCCTCCTCCGAGG", "sensor-assay potency score (higher = more potent)": -1.19}]}, {"biological_target": "ZNF214", "assay": "pooled miR-30 sensor sort-seq; sequence = guide strand", "conditions": "shRNA", "values": [{"sequence": "TTAACCATTCCTGACACTGGGA", "sensor-assay potency score (higher = more potent)": -0.384}, {"sequence": "TTTTATAGAATTTCTCTTCTGT", "sensor-assay potency score (higher = more potent)": 1.04}, {"sequence": "TCTTGTGGAAAACACACCGTGA", "sensor-assay potency score (higher = more potent)": -0.342}, {"sequence": "TCTACTGACATGACATTTGTGT", "sensor-assay potency score (higher = more potent)": 0.423}, {"sequence": "TATACAAGTCTGATCTCTGAGA", "sensor-assay potency score (higher = more potent)": -0.855}, {"sequence": "TTATAGAATTTCTCTTCTGTGT", "sensor-assay potency score (higher = more potent)": -0.222}, {"sequence": "TTGGATGTCTATACAAGTCTGA", "sensor-assay potency score (higher = more potent)": 0.602}, {"sequence": "TGAGCTGTGACTAAAGTCCTTT", "sensor-assay potency score (higher = more potent)": -0.611}, {"sequence": "TCTGATGAAAGTGAACTCCGGA", "sensor-assay potency score (higher = more potent)": 0.913}, {"sequence": "TAAACTTTGATTAAAGCTGTTA", "sensor-assay potency score (higher = more potent)": -0.478}, {"sequence": "TCTTTGATGAGTGTGAAGCTTT", "sensor-assay potency score (higher = more potent)": -0.426}, {"sequence": "TAGAACTGTGACTAAAACCCTT", "sensor-assay potency score (higher = more potent)": -0.352}]}, {"biological_target": "ZNF219", "assay": "pooled miR-30 sensor sort-seq; sequence = guide strand", "conditions": "shRNA", "values": [{"sequence": "TTTATTGGGGACACGACTCTGC", "sensor-assay potency score (higher = more potent)": 0.537}, {"sequence": "TTCCGCAGAAAGGACAATCCTT", "sensor-assay potency score (higher = more potent)": -0.585}, {"sequence": "TATCGCTGCAGATCCAGCTCGC", "sensor-assay potency score (higher = more potent)": 0.347}]}]}
